Measured values published in PubChem BioAssay.
Active and inactive are the calls of the source.

How the values were obtained:
[1] = A549 cell viability effects, profiling panel, calcein-AM fluorescence, 48 h, basal (AID 1162); conditions: higher = more signal
[2] = adipocyte viability effects, profiling panel, cell-based, 3T3-L1 adipocytes, calcein-AM fluorescence, 48 h, basal (AID 1163); conditions: 3T3-L1 adipocytes viability, higher = more signal
[3] = HepG2 cell viability effects, profiling panel, calcein-AM fluorescence, 48 h, basal (AID 1164); conditions: higher = more signal
[4] = MM1S cell viability effects, profiling panel, calcein-AM fluorescence, 48 h, basal (AID 1165); conditions: higher = more signal;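 further: viability of MM1S multiple myeloma cells under basal unstimulated conditions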
[5] = basal RPMI8226 viability, no added stimulus, profiling panel, cell-based, calcein-AM fluorescence, 48 h, PK04 Diversity Set (AID 1166); conditions: RPMI8226 myeloma viability, higher = more signal;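 further: cells grown under basal conditions without added stimulus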
[6] = basal HepG2 mitochondrial membrane potential changes, profiling panel, cell-based, JC-1 fluorescence, 24 h, 100 nL compound (AID 1167); conditions: higher = more signal
[7] = basal 3T3-L1 adipocyte mitochondrial potential changes, profiling panel, cell-based, JC-1 fluorescence, 3T3-L1 adipocytes, 24 h, 100 nL compound (AID 1168); conditions: JC-1 mitochondrial fluorescence, higher = more signal, called active from +8 up or from −8 down
[8] = basal RPMI8226 mitochondrial membrane potential changes, profiling panel, cell-based, JC-1 fluorescence, 24 h, 100 nL compound (AID 1169); conditions: RPMI8226 myeloma, JC-1 mitochondrial potential fluorescence, higher = more signal
[9] = basal MM1S mitochondrial membrane potential changes, profiling panel, cell-based, JC-1 fluorescence, 24 h, 100 nL compound (AID 1170); conditions: higher = more signal
[10] = A549 lung cancer cell viability effects, profiling panel, resazurin fluorescence, 24 h, PK04 Diversity Set (AID 1171); conditions: higher = more signal, called active from +8 up or from −8 down
Further: test concentration not given here.

| SMILES | z-score [1] | z-score [2] | z-score [3] | z-score [4] | z-score [5] | z-score [6] | z-score [7] | z-score [8] | z-score [9] | z-score [10] |
| --- | --- | --- | --- | --- | --- | --- | --- | --- | --- | --- |
| COC(=O)[C@@]1(Cc2ccccc2CN=[N+]=[N-])N=C(c2ccc(OCCCO)cc2)O[C@H]1c1ccccc1N=[N+]=[N-] | -2.1 | 0.0397 | -2.36 | -2.99 | -3.63 | -0.00729 | -0.222 (inactive) | -1.19 | -2.29 | -1.35 (inactive) |
| O=C1c2ccccc2[C@@]2(Cc3ccccc3N(CC(F)(F)F)C2=O)[C@H](c2ccc(CO)cc2)N1C1CCCCC1 | -0.449 | 0.747 | -0.0145 | 0.129 | -1.27 | -0.0304 | 0.701 (inactive) | 1.06 | 0.933 | 0.304 (inactive) |
| COc1cc2c(cc1OC)CN(C(=O)[C@H]1[C@@H]3C(=O)O[C@@H](c4ccccc4)[C@@H](c4ccccc4)N3[C@@H](c3ccccc3OCCO)[C@]13C(=O)Nc1ccc(C#CC4(O)CCCCCC4)cc13)CC2 | 0.434 | -0.0514 | 1.64 | -0.988 | -1.93 | -0.198 | 0.994 (inactive) | -0.812 | -1.41 | -0.771 (inactive) |
| CCCCCCc1nc(-c2cc(C)c(OC)c(C)c2)cc2c1[Si](C(C)C)(C(C)C)O[C@H]2c1ccccc1 | 0.723 | -0.185 | -0.59 | -0.0523 | -0.942 | 0.201 | -0.152 (inactive) | 0.77 | -0.683 | 0.732 (inactive) |
| CO[C@H]1COC(=O)[C@H](C)COC(=O)[C@H](Cc2ccccc2)NC(=O)CC=C[C@H]1C | 0.219 | -0.0092 | 0.284 | -0.0516 | 1.14 | 0.744 | 0.854 (inactive) | 0.433 | 0.213 | -0.36 (inactive) |
| CN1C2C=C(c3ccc(CO)cc3)C(C3C(=O)N(C(N)=O)C(=O)C32)C1c1cccs1 (stereo not given) | 0.555 | 1.64 | -0.542 | 0.31 | 1.07 | 0.171 | 0.497 (inactive) | -0.21 | 0.491 | 0.567 (inactive) |
| CO[C@@H]1COC(=O)[C@H](C)NC(=O)CC=C[C@@H](C)[C@H](OC)COC(=O)[C@H](C)NC(=O)CC=C[C@H]1C | 1.2 | -0.0006 | 1.01 | 0.419 | 0.973 | 0.51 | 1.44 (inactive) | -1.04 | 1.95 | 0.787 (inactive) |
| CC(C)CN1C(=O)[C@@]2(Cc3ccccc31)c1ccccc1C(=O)N(C1CCCCC1)[C@H]2c1ccc(CO)cc1 | 0.572 | 1.86 | 0.502 | 0.845 | -0.0832 | -0.178 | 0.938 (inactive) | -0.6 | 0.00808 | 0.148 (inactive) |
| CC(C)[Si]1(C(C)C)O[C@@H](c2ccccc2)c2cc(C3CC3)nc(-c3ccc(Oc4ccccc4)cc3)c21 | -0.654 | 1.31 | 0.0626 | -0.964 | 0.391 | 0.484 | 0.924 (inactive) | 0.38 | 0.484 | 1.6 (inactive) |
| CO[C@]12C=C(Br)[C@@H](C[C@@H]1c1ccccc1)[C@@]1(CO1)C2=O | -1.08 | 1.18 | -1.08 | -2.34 | -1.62 | -0.143 | 1.12 (inactive) | -0.376 | 0.0484 | -0.446 (inactive) |
| COCCOC(=O)N1C(=O)[C@@]2(c3cc(C#CC4=CCCCC4)ccc31)[C@H](C(=O)NC[C@H](O)c1ccccc1)[C@H]1C(=O)O[C@H](c3ccccc3)[C@H](c3ccccc3)N1[C@@H]2c1ccc(OCCO)cc1 | -0.602 | -0.39 | -0.199 | -1.89 | -1.63 | -1.92 | 0.449 (inactive) | -0.704 | -1.65 | -0.355 (inactive) |
| C=CCC1=C[C@H]2[C@H]([C@@H]3C=C[C@]2(CC=C)C(=O)[C@]32CO2)[C@@]2(CO2)C1=O | -0.135 | 0.916 | -0.732 | -3.16 | -2.93 | 0.896 | 1.54 (inactive) | -0.201 | -2.08 | -1.33 (inactive) |
| CCOC(=O)C[C@H]1[C@H](OC(=O)Cc2ccc3c(c2)OCO3)[C@@H](NC(=O)CC(C)C)c2cc(OCCCO)ccc2N1C(=O)c1ccccc1 | 2.34 | -0.148 | 0.978 | 0.532 | 2.13 | 1.78 | 1.58 (inactive) | -0.0658 | 0.751 | 1.16 (inactive) |
| CN(C)C(=O)[C@@]1(Cc2ccccc2N=[N+]=[N-])N=C(c2ccc(OCCCO)cc2)O[C@H]1c1ccccc1CN=[N+]=[N-] | -0.996 | 1.16 | -1.23 | -2.91 | -3.39 | 2.17 | 0.618 (inactive) | -0.904 | -0.679 | 0.276 (inactive) |
| O=C1C[C@@](C(=O)NC2CC2)(c2ccc([N+](=O)[O-])cc2)[C@@H](c2ccc(CO)cc2I)N1CC12CC3CC(CC(C3)C1)C2 | -2.31 | -0.375 | -5.04 | -3.83 | -4.33 | -2.32 | -0.869 (inactive) | -1.02 | -2.4 | -3.35 (inactive) |
| CN1C(=O)C2C=CC(C(O)c3ccc(N(C)C)cc3)N(Nc3ccc([N+](=O)[O-])cc3[N+](=O)[O-])C2C1=O (stereo not given) | 1.09 | -0.459 | -0.0167 | -0.126 | -0.4 | -0.672 | -1.06 (inactive) | 0.0429 | -0.0883 | 0.0697 (inactive) |
| C#CCCCON=C1C[C@@H](O)[C@@H](O)[C@@H]2[C@@H]3C(=O)N(Cc4ccc5c(c4)OCO5)C(=O)[C@@H]3CC[C@H]12 | 0.391 | -0.027 | -0.464 | 0.484 | 0.0196 | -0.537 | -0.0334 (inactive) | -0.427 | -0.778 | 0.495 (inactive) |
| CC(C)(C)OC(=O)CC[C@]1(C(=O)N2CCCCC2)N=C(c2ccc(OCCCO)cc2)O[C@H]1c1ccccc1 | 2.04 | 1.24 | 1.01 | 0.523 | -1.04 | 2.2 | 2.09 (inactive) | -0.123 | 0.317 | -0.354 (inactive) |
| CCCNC(=O)[C@@H]1c2ccccc2C(=O)N(Cc2cc(F)cc(C(F)(F)F)c2)[C@H]1c1ccc(CO)cc1 | 1.68 | 1.18 | -0.0223 | 0.168 | 0.563 | 2.07 | -0.31 (inactive) | 0.693 | 0.607 | 1.54 (inactive) |
| C=C(COC)/C(=C/C[C@@H](OC(C)=O)c1cccc(OCCO)c1)c1cc(C(=O)OC)ccc1OC | 1.1 | -0.412 | 0.409 | -1.29 | 0.0922 | 3.3 | 1.2 (inactive) | 0.127 | -0.466 | 1.49 (inactive) |
| C=CC[C@]1(C(=O)OC)N=C(c2ccc(OCCCO)cc2)O[C@H]1c1ccccc1CN=[N+]=[N-] | -0.844 | 1.51 | -1.09 | -2.04 | -2.24 | -0.000782 | 0.21 (inactive) | -1.01 | 0.734 | -0.179 (inactive) |
| COc1ccc([Si](C)(C)[C@@H]2[C@@H](CCO)O[C@]3(C(=O)N(Cc4ccc(NC(=O)[C@H](C)O)cc4)c4ccccc43)[C@H]2C)cc1 | -2.45 | 1.63 | -2.43 | -2.97 | -2.49 | -1.84 | 0.492 (inactive) | -1.12 | -0.492 | -2.95 (inactive) |
| CO[C@@H]1COC(=O)[C@H](COCc2ccccc2)NC(=O)CC=C[C@@H](C)[C@H](OC)COC(=O)[C@H](COCc2ccccc2)NC(=O)CC=C[C@H]1C | 0.404 | 0.67 | -0.0841 | 0.0234 | 0.711 | 0.849 | 1 (inactive) | 0.525 | 0.178 | 0.296 (inactive) |
| O=C1O[C@H](c2ccccc2)[C@H](c2ccccc2)N2[C@H]1[C@@H](C(=O)Nc1nc3ccccc3s1)[C@]1(C(=O)Nc3ccc(C#CC4(O)CCCCCC4)cc31)[C@H]2c1ccc(O)cc1 | -0.0457 | 0.6 | -0.0827 | -2.98 | -4.08 | -3.62 | -2.4 (inactive) | -1.14 | -0.676 | -0.318 (inactive) |
